What is called inhibition is the drop in the measured response relative to a control, in per cent.

Molecules are shown by their SMILES. Out of some 290,000 compounds screened, about 3,100 (1.1%) were called active. The sample holds actives, similar compounds and a random draw of the others, so the mix is not that of the screen. Unmarked numbers belong to inactive results. No stated cut-off is given here; in the data, active means inhibition above about 16% (passing the limit was not always enough); inactive means the rest.

In the assay the target is Neuropeptides B/W receptor type 1 (Homo sapiens) (UniProt P48145). Description: blockers of human neuropeptide B/W receptor 1 – cell-based, fluorescence, single concentration, primary screen (AID 1861).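 Further: cells stimulated with the agonist NPW; 0% = agonist with vehicle and 100% = vehicle without agonist.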 The note with it: GPR7-expressing cells, fluorescence antagonist assay; at 4.4 µM; active compounds read high.
Chain of Neuropeptides B/W receptor type 1 (Homo sapiens) (P48145 whole entry, looked up): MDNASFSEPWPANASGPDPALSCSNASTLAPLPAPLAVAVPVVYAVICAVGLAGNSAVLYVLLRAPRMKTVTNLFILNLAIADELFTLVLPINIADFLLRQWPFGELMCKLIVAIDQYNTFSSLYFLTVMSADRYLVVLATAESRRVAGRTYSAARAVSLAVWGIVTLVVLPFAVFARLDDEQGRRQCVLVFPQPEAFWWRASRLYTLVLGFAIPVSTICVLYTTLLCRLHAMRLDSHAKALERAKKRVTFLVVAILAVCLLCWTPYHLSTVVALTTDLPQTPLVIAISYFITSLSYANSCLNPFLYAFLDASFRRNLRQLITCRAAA
On to `CN(C)CCNC(CC(=O)Nc1ccc(Cl)c(Cl)c1)C(=O)O` (stereo unspecified), for which the inhibition was -6.94%.
As for `CCc1ccc(N(C(=O)c2csnn2)C(C(=O)NC2CCCCC2)c2cccnc2)cc1` (stereo unspecified), the figure is 16.5%.
In the case of `COc1cccc(/C=C(/CC(=O)Nc2ccc(N3CCOCC3)cc2)c2nc3ccccc3s2)c1` it was -6.54%; in that of `CC(=O)Nc1cccc(Nc2nc(-c3cccs3)nc3ccccc23)c1`, -8.63%.
For `CC(C(=O)NC1CCS(=O)(=O)C1)N1C(=O)/C(=C/c2ccc(Cl)cc2)SC1=S` (stereo unspecified), the inhibition is 14.5%.
In the case of `Cc1ccc(S(=O)(=O)N(CC(O)CN2CCCCC2)c2cccc([N+](=O)[O-])c2)cc1` (stereo unspecified) it was -4.51%; in that of `Clc1ccc(-c2cc(C3CCNCC3)[nH]n2)c(Cl)c1`, 28.3% (active); in that of `O=C(NC(=S)NC1CCCCC1)c1ccc(Cl)cc1`, -18.6%.
Consider `COc1ccc(NC(=O)CSCc2ccc([N+](=O)[O-])cc2)cc1OC`, for which the inhibition is -12%.
In the case of `Cc1ccc(N2CCN(c3ccc([N+](=O)[O-])cn3)CC2)c(C)c1` it was 15.6%.
In the case of `Cc1nc(C)c(C(=O)Nc2cccc(C)c2C)o1` it was 1.66%; in that of `Cc1cc(C)cc(OCC(=O)NC(C)c2ccccc2)c1` (stereo unspecified), -3.54%.
As to `CCc1ccc(OCC2c3cc(OC)c(OC)cc3CCN2C(C)=O)cc1` (stereo unspecified), the inhibition is 45.6% (active).
In the case of `CCn1c(SCc2ccccc2)nc2cc(OC)c(OC)cc2c1=O` it was -30.7%; in that of `CCOC(=O)C1(CCOc2ccccc2)CCN(Cc2cc(OC)cc(OC)c2)CC1`, 15.4%; in that of `CCOC(=O)N1CCN(C(=O)C(C)NC(=O)c2ccco2)CC1` (stereo unspecified), -2.9%.
In the case of `O=C(NCCCN1CCN(c2ccc(F)cc2)CC1)Nc1ccc([N+](=O)[O-])cc1` it was 25.5% (active); in that of `CC(=O)NC(C)c1nc2ccccc2n1Cc1ccccc1F` (stereo unspecified), -2.12%.
Turning to `CC(=O)Nc1ccc(OCC(O)CN2CCN(c3ccccc3Cl)CC2)cc1` (stereo unspecified), the inhibition was 13%.
`Cc1cc(Cl)ccc1OCCCC(=O)NCc1ccccn1`: the inhibition is 5.1%.
In the case of `Cc1cccc(C2C3=C(CCCC3=O)N=C3c4ccccc4C(=O)C32)c1` (stereo unspecified), the inhibition is -14.3%.
Take `O=C(NCc1ccco1)C(c1ccncc1)N(C(=O)Cn1nnc2ccccc21)c1ccccc1` (stereo unspecified): the inhibition is -15.7%.
With `Cc1cccc(C(=O)NCCCN(C)CCCNC(=O)c2cccc(C)c2)c1`, the inhibition is -10.2%.
Consider `CN(C)CCNc1ccc(-c2n[nH]c(=O)c3ccccc23)cc1[N+](=O)[O-]`, for which the inhibition was -19.5%.
Take `CCOC(=O)C1CSC(CC(=O)Nc2ccc(OCC)cc2)C(=O)N1` (stereo unspecified): the inhibition is 31.6% (active).
Consider `O=C(NC(Nc1nc2ccc([N+](=O)[O-])cc2s1)(C(F)(F)F)C(F)(F)F)c1ccccc1`, for which the inhibition is 27.1% (active).
Turning to `COc1cccc(CNCCc2c[nH]c3ccccc23)c1OCc1ccccc1F`, the inhibition is 39.6% (active).
Consider `O=C(NCc1ccco1)c1nc2ncccn2n1`, for which the inhibition is -0.52%.
For the compound `CN(c1ccccc1)S(=O)(=O)c1ccc(C(=O)NCCc2ccccc2)cc1`, the inhibition was 23.9% (active).
Regarding `CC(Oc1cccc(Cl)c1)C(=O)NC1CC(C)(C)NC(C)(C)C1` (stereo unspecified), the inhibition is -7.54%.
`Fc1ccccc1Cn1cnc(NC(=S)NCCc2ccccc2)n1`: the inhibition is 10.1%.
`CCCOc1cccc(C(=O)Nc2ccccc2C(=O)N2CCN(C)CC2)c1`: the inhibition is -9.32%.
Regarding `Cc1cc(N/N=C\c2ccc(Br)cc2)nc(-n2nc(C)cc2C)n1`, the inhibition is -2.3%.
Regarding `COc1cccc(C(=O)NNC(=O)c2cccc(F)c2)c1`, the inhibition is -2.7%.
With `COc1ccc([N+](=O)[O-])cc1N(CC(O)CN(CC(C)C)CC(C)C)S(=O)(=O)c1ccc(C)cc1` (stereo unspecified), the inhibition was 21.7% (active).
On to `O=C(Nc1ccc2c(c1)OCO2)C1CC(c2c(F)cccc2Cl)=NO1` (stereo unspecified), for which the inhibition was 29% (active).
As for `COc1ccc2cc(C(=O)NCC3CCCO3)[nH]c2c1` (stereo unspecified), the inhibition was -1.93%.
`CCC(C(=O)Nc1ccc(C(C)C)cc1)c1ccccc1` (stereo unspecified): the inhibition is 55.6% (active).
Regarding `CCOc1ccc(NC(=S)N2CCC(NC(=O)c3ccccc3)CC2)cc1`, the inhibition was -6.68%.
As for `CC(C)(C)C(=O)CN1C2=NCCN2c2ccccc21`, the figure is -10.1%.
With `CCCc1ccc(OCC(O)CN2CCN(C(=O)OCC)CC2)cc1` (stereo unspecified), the inhibition was -0.9%.
As to `O=C(NCCc1ccccn1)c1cccnc1Oc1ccc(Cl)cc1`, the inhibition is -10.8%.
`Cc1cnc(CN(C)C(=O)C2CCC(=O)N(CCc3cccc(F)c3)C2)[nH]1` (stereo unspecified): the inhibition is -18.8%.
`CCC1CCCCN1C(=S)Nc1ccc(S(=O)(=O)Nc2ncccn2)cc1` (stereo unspecified): the inhibition is -0.2%.
Regarding `O=C(CCSc1ccccc1)N1CCN(c2ccccc2F)CC1`, the inhibition is 1.08%.
In the case of `Cc1nn(C)cc1S(=O)(=O)N1CCN(c2ccc(F)cc2)CC1` it was -4.94%.
As for `COCC(=O)N1CCCC(C(=O)c2ccc(C(F)(F)F)cc2)C1` (stereo unspecified), the figure is -16.7%; as for `Cc1ccc(OCC(=O)NC(C)c2ccccc2)c([N+](=O)[O-])n1` (stereo unspecified), -17%; as for `O=C(c1ccccc1)N1CCN(C(=O)c2cc3nc(-c4ccccc4)cc(C(F)(F)F)n3n2)CC1`, -7.13%.
As for `COc1ccccc1C(=O)N/C(=C/c1ccco1)C(=O)Nc1ccc(C(=O)O)cc1`, the figure is 0.36%; as for `COc1cc(C(C(=O)NC2CCCC2)N(Cc2ccccc2)C(=O)c2snc(C(N)=O)c2N)ccc1O` (stereo unspecified), -10.6%; as for `Cc1cc(OCc2ccc(C(=O)Nc3ccc(C(=O)O)cc3)o2)ccc1Cl`, 38% (active).
On to `Cc1c(C(=O)O)nnn1-c1nonc1N`, for which the inhibition was -7.01%.
In the case of `CC(CCc1ccccc1)NC(=O)COC(=O)c1ccc(F)cc1` (stereo unspecified), the inhibition was -18.2%.
For the compound `O=C(CSCc1ccc([N+](=O)[O-])cc1)NCCSCc1ccccc1`, the inhibition was 44.7% (active).
As for `COc1ccc(-c2nnc3n2CCCCC3)cc1`, the figure is 1.65%; as for `COc1ccc(Cn2c(C)c(C)c(C#N)c2NC(=O)Nc2ccc(F)cc2)cc1`, -4.33%.
In the case of `O=C(CN(Cc1ccc(Br)cc1)S(=O)(=O)c1ccccc1)NCc1ccncc1` it was 5.84%; in that of `COc1ccc(OC)c(C(c2nnnn2C(C)(C)C)N2CCc3ccccc3C2)c1` (stereo unspecified), 24% (active); in that of `CC1CCN(S(=O)(=O)c2ccc(S(=O)(=O)NCc3cccnc3)cc2)CC1`, -1.72%.
Regarding `COc1ccc(C(=O)Nc2ccc(NC(=O)C(C)C)nc2)cc1`, the inhibition was 19.8%.

The record behind these values is PubChem BioAssay AID1861 (The Scripps Research Institute Molecular Screening Center, 2009).
